# Test results from publication PMC7862700, “An all-to-all approach to the identification of sequence-specific readers for epigenetic DNA modifications on cytosine”.
# What was measured:
# Test in all cases: DAPPL (digital affinity profiling via proximity ligation, sequencing); 10 mM Tris-HCl pH 7.5, 50 mM NaCl, 1 mM DTT, 4% glycerol, room temperature, 30 min; GST-TFs on glutathione beads, 16-mer random dsDNA library, 0.1% formaldehyde crosslink after washing; high values mean tight binding
# FLI1 = target: T1, FLI1 (Homo sapiens, UniProt Q01543 1-452); conditions: protein: recombinant; tags: N-terminal GST; dsDNA, one strand shown
# T1 sequence: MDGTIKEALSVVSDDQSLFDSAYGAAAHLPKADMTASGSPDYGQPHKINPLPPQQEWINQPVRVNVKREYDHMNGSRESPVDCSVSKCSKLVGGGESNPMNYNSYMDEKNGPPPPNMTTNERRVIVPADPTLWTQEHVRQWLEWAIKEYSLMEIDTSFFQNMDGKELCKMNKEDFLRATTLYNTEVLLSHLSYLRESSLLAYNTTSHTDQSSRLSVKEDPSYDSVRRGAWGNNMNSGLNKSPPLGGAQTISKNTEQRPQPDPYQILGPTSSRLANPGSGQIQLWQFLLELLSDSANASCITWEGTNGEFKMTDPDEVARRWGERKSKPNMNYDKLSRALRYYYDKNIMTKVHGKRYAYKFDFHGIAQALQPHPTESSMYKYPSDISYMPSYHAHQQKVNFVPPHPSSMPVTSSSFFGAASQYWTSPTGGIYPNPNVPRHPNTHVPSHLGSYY
# Procedure, shortened: (§1)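 Sequencing on an Illumina NextSeq500 followed washing, crosslinking with 0.1% formaldehyde, proximity ligation (BsaI/T4 ligase, 1 h, 37 °C) and PCR amplification of pools that had been incubated for 30 min at room temperature with 200 nmole of a random double-stranded 16-mer DNA library in Tris/NaCl/DTT/glycerol buffer. Each pool held DNA-barcoded human transcription factors, expressed in yeast as GST fusions and captured on glutathione beads, plus a tag-only sample. Binding signal is a hexamer's read frequency for a factor divided by its frequency in the tag-only sample.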
# ELK1 = target: T2, ELK1 (Homo sapiens, UniProt P19419 1-428); conditions: protein: recombinant; tags: N-terminal GST; dsDNA, one strand shown
# T2 sequence: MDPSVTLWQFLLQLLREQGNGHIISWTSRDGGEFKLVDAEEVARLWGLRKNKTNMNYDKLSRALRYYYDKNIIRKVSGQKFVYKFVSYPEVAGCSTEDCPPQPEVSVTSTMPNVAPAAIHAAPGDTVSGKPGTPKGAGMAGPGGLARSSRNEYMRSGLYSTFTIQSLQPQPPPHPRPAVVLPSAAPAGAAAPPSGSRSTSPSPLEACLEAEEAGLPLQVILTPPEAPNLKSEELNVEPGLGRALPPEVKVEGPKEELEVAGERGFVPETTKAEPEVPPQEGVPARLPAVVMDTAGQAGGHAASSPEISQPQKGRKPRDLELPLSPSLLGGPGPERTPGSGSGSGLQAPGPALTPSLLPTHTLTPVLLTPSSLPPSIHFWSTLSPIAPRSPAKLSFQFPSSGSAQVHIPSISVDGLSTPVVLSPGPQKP
# Procedure, shortened: as §1
# GABPA = target: T3, GABPA (Homo sapiens, UniProt Q06546 1-454); conditions: protein: recombinant; tags: N-terminal GST; dsDNA, one strand shown
# T3 sequence: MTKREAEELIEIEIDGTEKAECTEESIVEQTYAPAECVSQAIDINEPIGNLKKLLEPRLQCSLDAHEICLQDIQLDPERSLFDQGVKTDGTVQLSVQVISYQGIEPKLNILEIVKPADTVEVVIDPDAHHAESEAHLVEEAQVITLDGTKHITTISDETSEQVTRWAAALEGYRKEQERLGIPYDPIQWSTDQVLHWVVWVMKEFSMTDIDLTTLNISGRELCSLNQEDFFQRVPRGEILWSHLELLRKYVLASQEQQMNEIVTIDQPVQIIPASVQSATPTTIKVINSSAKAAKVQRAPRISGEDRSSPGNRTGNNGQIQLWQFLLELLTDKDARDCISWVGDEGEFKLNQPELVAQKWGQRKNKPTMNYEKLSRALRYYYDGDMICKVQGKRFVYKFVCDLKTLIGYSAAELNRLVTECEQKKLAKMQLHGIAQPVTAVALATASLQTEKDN
# Procedure, shortened: as §1
# ERG = target: T4, ERG (Homo sapiens, UniProt P11308 1-479); conditions: protein: recombinant; tags: N-terminal GST; dsDNA, one strand shown
# T4 sequence: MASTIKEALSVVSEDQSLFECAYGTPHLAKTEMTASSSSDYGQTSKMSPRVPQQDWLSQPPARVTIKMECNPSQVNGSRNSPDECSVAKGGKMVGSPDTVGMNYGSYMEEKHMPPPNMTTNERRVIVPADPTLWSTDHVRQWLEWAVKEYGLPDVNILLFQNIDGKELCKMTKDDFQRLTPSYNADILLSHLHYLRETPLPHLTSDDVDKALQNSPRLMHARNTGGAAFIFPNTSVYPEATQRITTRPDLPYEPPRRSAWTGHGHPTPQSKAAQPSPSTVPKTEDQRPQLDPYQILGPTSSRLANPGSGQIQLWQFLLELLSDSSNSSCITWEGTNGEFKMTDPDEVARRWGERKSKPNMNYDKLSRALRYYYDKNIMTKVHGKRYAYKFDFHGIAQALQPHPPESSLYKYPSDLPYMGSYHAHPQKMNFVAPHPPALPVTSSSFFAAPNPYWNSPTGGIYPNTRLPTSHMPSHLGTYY
# Procedure, shortened: as §1
# ELF1 = ELF1 (Homo sapiens, UniProt P32519 1-619); conditions: protein: recombinant; tags: N-terminal GST; dsDNA, one strand shown
# Procedure, shortened: as §1
# EHF = target: T5, EHF (Homo sapiens, UniProt Q9NZC4 1-300); conditions: protein: recombinant; tags: N-terminal GST; dsDNA, one strand shown
# T5 sequence: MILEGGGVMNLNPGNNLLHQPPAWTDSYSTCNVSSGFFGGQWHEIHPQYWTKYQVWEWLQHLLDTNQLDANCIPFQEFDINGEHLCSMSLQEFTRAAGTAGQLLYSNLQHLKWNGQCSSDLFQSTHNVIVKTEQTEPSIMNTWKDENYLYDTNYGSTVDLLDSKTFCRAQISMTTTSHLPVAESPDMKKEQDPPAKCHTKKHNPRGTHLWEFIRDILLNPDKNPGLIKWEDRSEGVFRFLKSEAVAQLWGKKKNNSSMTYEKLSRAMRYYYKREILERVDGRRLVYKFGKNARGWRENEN
# Procedure, shortened: as §1
# SPI1 = SPI1 (Homo sapiens, UniProt P17947 1-270); conditions: protein: recombinant; tags: N-terminal GST; dsDNA, one strand shown
# Procedure, shortened: as §1
# SPIB = SPIB (Homo sapiens, UniProt Q01892 1-262); conditions: protein: recombinant; tags: N-terminal GST; dsDNA, one strand shown
# Procedure, shortened: as §1
# ELK3 = target: T6, ELK3 (Homo sapiens, UniProt P41970 1-407); conditions: protein: recombinant; tags: N-terminal GST; dsDNA, one strand shown
# T6 sequence: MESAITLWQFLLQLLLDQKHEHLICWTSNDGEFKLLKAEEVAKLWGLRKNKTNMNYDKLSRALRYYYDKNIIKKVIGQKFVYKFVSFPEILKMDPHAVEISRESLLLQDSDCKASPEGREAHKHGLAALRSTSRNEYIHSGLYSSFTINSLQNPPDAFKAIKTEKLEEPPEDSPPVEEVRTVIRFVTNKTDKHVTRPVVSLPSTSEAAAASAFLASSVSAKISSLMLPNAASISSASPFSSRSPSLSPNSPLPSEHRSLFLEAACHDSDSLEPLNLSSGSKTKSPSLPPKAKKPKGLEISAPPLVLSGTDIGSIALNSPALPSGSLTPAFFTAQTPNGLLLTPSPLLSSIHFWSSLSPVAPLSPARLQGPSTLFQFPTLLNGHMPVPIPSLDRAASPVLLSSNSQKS
# Procedure, shortened: as §1
# FEV = target: T7, FEV (Homo sapiens, UniProt Q99581 1-238); conditions: protein: recombinant; tags: N-terminal GST; dsDNA, one strand shown
# T7 sequence: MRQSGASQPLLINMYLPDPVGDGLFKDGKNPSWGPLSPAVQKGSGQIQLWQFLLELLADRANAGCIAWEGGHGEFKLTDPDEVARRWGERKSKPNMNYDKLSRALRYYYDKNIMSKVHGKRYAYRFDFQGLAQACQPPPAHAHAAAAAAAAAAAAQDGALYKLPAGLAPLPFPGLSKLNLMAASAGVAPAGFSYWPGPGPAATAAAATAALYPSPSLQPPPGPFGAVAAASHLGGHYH
# Procedure, shortened: as §1
# ETV5 = ETV5 (Homo sapiens, UniProt P41161 1-510); conditions: protein: recombinant; tags: N-terminal GST; dsDNA, one strand shown
# Procedure, shortened: as §1
# HSF1 = HSF1 (Homo sapiens, UniProt Q00613 1-529); conditions: protein: recombinant; tags: N-terminal GST; chain copies: 3; dsDNA, one strand shown
# Procedure, shortened: as §1
# SPIC = target: T8, SPIC (Homo sapiens, UniProt Q8N5J4 1-248); conditions: protein: recombinant; tags: N-terminal GST; dsDNA, one strand shown
# T8 sequence: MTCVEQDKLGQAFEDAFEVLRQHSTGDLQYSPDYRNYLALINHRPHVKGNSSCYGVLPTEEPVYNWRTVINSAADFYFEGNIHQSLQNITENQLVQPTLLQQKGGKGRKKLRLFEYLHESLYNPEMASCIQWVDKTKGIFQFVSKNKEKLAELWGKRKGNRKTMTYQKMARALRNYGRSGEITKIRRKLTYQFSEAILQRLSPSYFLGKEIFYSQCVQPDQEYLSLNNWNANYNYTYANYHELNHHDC
# Procedure, shortened: as §1
# ELF4 = ELF4 (Homo sapiens, UniProt Q99607 1-663); conditions: protein: recombinant; tags: N-terminal GST; dsDNA, one strand shown
# Procedure, shortened: as §1
# ELK4 = target: T9, ELK4 (Homo sapiens, UniProt P28324-2 1-405); conditions: protein: recombinant; tags: N-terminal GST; dsDNA, one strand shown
# T9 sequence: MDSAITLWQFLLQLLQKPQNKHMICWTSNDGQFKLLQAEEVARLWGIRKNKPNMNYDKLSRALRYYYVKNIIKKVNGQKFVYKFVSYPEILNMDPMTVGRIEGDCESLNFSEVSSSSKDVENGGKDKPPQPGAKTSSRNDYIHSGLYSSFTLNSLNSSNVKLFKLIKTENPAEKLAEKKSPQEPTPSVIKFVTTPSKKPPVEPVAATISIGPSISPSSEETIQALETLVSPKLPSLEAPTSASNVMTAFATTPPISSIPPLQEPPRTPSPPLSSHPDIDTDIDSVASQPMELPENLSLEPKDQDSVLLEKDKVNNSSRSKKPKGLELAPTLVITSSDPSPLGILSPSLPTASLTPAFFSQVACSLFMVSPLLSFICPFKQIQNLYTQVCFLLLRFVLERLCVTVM
# Procedure, shortened: as §1
# ETV2 = target: T10, ETV2 (Homo sapiens, UniProt O00321 1-342); conditions: protein: recombinant; tags: N-terminal GST; dsDNA, one strand shown
# T10 sequence: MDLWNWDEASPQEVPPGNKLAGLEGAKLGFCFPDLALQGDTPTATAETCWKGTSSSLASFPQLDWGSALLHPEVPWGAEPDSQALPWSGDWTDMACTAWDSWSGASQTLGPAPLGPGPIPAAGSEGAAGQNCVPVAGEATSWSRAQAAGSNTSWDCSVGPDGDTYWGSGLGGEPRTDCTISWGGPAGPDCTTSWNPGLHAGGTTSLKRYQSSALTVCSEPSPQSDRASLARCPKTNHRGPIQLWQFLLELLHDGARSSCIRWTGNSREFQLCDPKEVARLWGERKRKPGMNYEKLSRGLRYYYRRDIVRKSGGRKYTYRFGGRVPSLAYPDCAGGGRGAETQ
# Procedure, shortened: as §1
# ELF3 = target: T11, ELF3 (Homo sapiens, UniProt P78545 1-371); conditions: protein: recombinant; tags: N-terminal GST; dsDNA, one strand shown
# T11 sequence: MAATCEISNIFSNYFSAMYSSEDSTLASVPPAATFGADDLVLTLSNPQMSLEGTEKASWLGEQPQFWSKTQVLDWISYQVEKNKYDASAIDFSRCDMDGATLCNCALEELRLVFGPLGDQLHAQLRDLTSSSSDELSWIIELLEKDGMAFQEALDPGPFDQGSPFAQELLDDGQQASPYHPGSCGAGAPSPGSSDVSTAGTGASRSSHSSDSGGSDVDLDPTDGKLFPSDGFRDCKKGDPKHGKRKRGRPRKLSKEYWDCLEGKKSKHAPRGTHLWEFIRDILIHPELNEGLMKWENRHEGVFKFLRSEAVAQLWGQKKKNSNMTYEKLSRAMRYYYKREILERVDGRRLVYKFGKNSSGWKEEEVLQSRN
# Procedure, shortened: as §1
# CRX = CRX (Homo sapiens, UniProt O43186 1-299); conditions: protein: recombinant; tags: N-terminal GST; dsDNA, one strand shown
# Procedure, shortened: as §1
# ETV1 = ETV1 (Homo sapiens, UniProt P50549 1-477); conditions: protein: recombinant; tags: N-terminal GST; dsDNA, one strand shown
# Procedure, shortened: as §1
# Chain of CRX (O43186 whole entry): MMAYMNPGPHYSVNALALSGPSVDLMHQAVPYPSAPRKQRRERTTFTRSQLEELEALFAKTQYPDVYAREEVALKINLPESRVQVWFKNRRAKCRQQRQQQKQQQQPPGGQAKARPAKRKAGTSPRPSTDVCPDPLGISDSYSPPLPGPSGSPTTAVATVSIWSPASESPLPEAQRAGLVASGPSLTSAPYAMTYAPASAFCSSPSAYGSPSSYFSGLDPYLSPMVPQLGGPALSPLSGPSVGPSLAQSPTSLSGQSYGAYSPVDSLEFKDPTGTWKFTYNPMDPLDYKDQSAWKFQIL
# Chain of ETV5 (P41161 whole entry): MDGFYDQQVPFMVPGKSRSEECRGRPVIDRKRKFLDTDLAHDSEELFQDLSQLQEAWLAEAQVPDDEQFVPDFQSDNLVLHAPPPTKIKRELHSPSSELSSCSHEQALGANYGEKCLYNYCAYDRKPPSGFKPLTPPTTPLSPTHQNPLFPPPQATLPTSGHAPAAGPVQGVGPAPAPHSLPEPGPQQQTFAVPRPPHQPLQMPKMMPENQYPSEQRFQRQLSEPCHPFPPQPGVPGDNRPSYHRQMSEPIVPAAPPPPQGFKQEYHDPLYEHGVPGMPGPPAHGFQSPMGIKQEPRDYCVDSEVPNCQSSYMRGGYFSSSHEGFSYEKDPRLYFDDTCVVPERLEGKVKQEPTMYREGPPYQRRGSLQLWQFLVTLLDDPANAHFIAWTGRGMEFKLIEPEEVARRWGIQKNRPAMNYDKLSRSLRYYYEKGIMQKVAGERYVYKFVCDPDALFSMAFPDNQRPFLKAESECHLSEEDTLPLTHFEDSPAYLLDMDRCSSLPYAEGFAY
# Chain of ETV1 (P50549 whole entry): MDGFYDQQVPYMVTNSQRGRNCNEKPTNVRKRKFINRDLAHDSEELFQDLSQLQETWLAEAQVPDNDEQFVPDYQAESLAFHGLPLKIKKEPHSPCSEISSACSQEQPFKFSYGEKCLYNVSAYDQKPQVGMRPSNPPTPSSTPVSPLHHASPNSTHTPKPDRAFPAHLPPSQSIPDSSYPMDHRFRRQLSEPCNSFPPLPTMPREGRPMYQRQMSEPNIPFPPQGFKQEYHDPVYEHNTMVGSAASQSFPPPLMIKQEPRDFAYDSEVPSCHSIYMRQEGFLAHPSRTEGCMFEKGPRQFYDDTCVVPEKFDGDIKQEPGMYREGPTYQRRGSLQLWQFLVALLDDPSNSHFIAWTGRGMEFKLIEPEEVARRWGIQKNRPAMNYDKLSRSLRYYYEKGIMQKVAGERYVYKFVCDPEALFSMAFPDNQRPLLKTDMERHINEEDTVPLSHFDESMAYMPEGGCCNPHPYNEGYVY
# Chain of HSF1 (Q00613 whole entry): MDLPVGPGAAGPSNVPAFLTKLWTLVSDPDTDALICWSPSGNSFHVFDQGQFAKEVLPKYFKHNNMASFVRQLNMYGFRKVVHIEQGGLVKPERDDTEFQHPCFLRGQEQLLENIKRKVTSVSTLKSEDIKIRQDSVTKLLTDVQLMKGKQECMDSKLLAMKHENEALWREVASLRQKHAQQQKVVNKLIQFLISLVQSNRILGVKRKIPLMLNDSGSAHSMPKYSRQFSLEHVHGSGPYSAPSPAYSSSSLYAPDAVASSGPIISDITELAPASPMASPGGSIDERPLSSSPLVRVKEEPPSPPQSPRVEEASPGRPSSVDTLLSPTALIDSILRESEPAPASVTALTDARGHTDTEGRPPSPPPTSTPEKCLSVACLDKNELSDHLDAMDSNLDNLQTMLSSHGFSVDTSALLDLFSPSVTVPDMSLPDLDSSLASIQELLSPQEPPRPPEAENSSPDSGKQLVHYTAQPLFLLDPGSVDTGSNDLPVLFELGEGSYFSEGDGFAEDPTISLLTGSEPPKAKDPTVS
# Chain of ELF1 (P32519 whole entry): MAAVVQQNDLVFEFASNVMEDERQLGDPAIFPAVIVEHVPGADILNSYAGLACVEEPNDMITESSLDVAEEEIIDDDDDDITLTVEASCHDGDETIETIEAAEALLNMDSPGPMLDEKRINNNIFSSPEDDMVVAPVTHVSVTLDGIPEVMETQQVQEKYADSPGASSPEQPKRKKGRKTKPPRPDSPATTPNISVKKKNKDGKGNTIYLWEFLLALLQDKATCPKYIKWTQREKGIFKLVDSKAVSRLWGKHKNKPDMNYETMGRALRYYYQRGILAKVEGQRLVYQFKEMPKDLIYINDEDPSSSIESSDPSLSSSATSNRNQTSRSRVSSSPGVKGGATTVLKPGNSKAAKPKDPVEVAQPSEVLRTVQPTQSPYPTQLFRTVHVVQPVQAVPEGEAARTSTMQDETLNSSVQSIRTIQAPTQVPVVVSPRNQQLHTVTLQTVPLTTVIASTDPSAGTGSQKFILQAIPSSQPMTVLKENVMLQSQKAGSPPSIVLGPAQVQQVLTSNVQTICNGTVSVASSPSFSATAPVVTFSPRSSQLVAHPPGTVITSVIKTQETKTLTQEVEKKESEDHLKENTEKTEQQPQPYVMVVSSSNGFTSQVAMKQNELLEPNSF
# Chain of ELF4 (Q99607 whole entry): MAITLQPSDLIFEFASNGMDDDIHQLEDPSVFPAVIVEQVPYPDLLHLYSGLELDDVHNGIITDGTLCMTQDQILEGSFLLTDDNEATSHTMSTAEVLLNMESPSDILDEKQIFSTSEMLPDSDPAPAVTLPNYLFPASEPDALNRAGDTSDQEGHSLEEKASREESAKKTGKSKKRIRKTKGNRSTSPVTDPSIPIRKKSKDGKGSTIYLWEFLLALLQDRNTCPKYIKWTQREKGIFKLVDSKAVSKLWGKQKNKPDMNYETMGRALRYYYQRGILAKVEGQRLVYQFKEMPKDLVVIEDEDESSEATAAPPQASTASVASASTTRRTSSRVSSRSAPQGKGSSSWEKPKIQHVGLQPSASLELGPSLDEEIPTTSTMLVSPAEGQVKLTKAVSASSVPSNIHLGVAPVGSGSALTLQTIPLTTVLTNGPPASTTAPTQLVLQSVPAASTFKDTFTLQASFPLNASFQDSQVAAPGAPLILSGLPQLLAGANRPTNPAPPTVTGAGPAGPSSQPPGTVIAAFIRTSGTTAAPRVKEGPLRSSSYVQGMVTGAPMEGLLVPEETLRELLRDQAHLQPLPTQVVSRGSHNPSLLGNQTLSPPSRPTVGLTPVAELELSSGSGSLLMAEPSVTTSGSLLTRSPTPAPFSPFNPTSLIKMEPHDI
# Chain of SPIB (Q01892 whole entry): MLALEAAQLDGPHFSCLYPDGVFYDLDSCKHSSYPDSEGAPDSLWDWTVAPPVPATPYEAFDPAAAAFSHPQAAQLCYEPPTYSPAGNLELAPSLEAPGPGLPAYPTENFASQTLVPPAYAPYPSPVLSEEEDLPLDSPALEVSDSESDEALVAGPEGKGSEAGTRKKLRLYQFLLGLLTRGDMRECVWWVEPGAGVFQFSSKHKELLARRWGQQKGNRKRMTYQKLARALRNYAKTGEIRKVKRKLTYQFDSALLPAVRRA
sequence,measurement,setting,value
TTGGTA,binding signal,FLI1,"1.23 fold enrichment (6-mer frequency, TF over GST control)"
same,binding signal,ELK1,"1.3 fold enrichment (6-mer frequency, TF over GST control)"
same,binding signal,GABPA,"1.22 fold enrichment (6-mer frequency, TF over GST control)"
same,binding signal,ERG,"1.13 fold enrichment (6-mer frequency, TF over GST control)"
same,binding signal,ELF1,"1.19 fold enrichment (6-mer frequency, TF over GST control)"
same,binding signal,EHF,"1.21 fold enrichment (6-mer frequency, TF over GST control)"
same,binding signal,SPI1,"1.23 fold enrichment (6-mer frequency, TF over GST control)"
same,binding signal,SPIB,"1.33 fold enrichment (6-mer frequency, TF over GST control)"
same,binding signal,ELK3,"1.2 fold enrichment (6-mer frequency, TF over GST control)"
same,binding signal,FEV,"1.17 fold enrichment (6-mer frequency, TF over GST control)"
same,binding signal,ETV5,"1.23 fold enrichment (6-mer frequency, TF over GST control)"
same,binding signal,HSF1,"1.16 fold enrichment (6-mer frequency, TF over GST control)"
same,binding signal,SPIC,"1.2 fold enrichment (6-mer frequency, TF over GST control)"
same,binding signal,ELF4,"1.25 fold enrichment (6-mer frequency, TF over GST control)"
same,binding signal,ELK4,"1.34 fold enrichment (6-mer frequency, TF over GST control)"
same,binding signal,ETV2,"1 fold enrichment (6-mer frequency, TF over GST control)"
same,binding signal,ELF3,"1.25 fold enrichment (6-mer frequency, TF over GST control)"
same,binding signal,CRX,"1.34 fold enrichment (6-mer frequency, TF over GST control)"
same,binding signal,ETV1,"1.24 fold enrichment (6-mer frequency, TF over GST control)"
